The campaign covered roughly 360,000 compounds. About 10,000 (2.8%) were called active. Another 4% or so got no clear call; they are omitted. Calls follow the shape of the dose curve; as a rule, active = well fitted inhibition curve with a large enough effect; inconclusive = small, poorly fitted or top-dose-only effect; inactive = flat fitted curve, though single readings scatter. The full list was thinned out, with actives kept by preference.
Target: Serine/threonine-protein kinase PLK1 (Homo sapiens) (UniProt P53350)
Sequence (P53350 whole entry, looked up, the tested form may be a part): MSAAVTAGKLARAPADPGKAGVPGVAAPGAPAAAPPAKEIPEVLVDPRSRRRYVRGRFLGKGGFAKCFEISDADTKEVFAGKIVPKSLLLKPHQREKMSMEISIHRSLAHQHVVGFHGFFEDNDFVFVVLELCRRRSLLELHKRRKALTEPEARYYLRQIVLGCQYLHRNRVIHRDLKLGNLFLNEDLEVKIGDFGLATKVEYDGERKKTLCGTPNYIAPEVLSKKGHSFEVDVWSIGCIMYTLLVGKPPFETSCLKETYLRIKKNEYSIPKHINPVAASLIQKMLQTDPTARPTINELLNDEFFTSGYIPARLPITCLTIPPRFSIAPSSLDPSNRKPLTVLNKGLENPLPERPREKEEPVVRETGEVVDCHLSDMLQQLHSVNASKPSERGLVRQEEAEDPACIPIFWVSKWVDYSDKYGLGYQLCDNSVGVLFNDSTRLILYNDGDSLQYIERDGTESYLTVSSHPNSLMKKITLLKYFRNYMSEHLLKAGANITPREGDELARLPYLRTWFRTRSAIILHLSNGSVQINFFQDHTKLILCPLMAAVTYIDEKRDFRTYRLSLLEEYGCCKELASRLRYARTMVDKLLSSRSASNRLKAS
Assay: qHTS for Inhibitors of PLK1-PDB (polo-like kinase 1 - polo-box domain): Primary Screen; also: nearly all actives have a fitted effect of over 65% in size; as to max response, negative = inhibition: series mostly up to about 57 µM
Details: Plk1 PBD binding of FITC phosphopeptide, fluorescence polarization
From the text: The polo-like kinase 1 (Plk1) is a member of a conserved subfamily of serine / threonine protein kinases that plays a pivotal roles in cell proliferation. It has a C-terminal non-catalytic region called the polo-box domain (PBD) that plays a crucial role in the subcellular localization of the Plk1. […] Furthermore, depletion of the overexpressed Plk1 by RNAi efficiently induces apoptotic cell death in cancer and reduces tumor growth in mouse xenograft models. Thus, targeting Plk1 is an appealing strategy for anti-cancer therapy. Therefore, this project aimed to screen the Molecular Libraries Small Molecule Repository (MLSMR) using a novel approach to find inhibitors that target the Plk1 PBD instead of the conventional N-terminal catalytic domain. This project employed a fluorescence polarization (FP) assay using a FITC-conjugated phospho-9-mer (p-9-mer) peptide and purified human Plk1 PBD protein. The identified small molecule inhibitors of Plk1 PBD can then further be developed into useful tools for biomedical and clinical research that complements or replaces current relevant disease therapy. NIH Chemical Genomics Center [NCGC] NIH Molecular Libraries Probe Centers Network [MLPCN] MLPCN Grant: MH100728 Assay Submitter (PI): Kyung Lee, NCI
Four microliter of 25 nM FITC-p-9-mer + 60 nM Plk1 PBD in buffer solution (final concentrations 25 nM and 60 nM respectively) or 4 uL of 25 nM FITC-p-9-mer (final concentration 25 nM) in buffer will be dispensed into a 1,536 Greiner medium-binding black solid plate. Small molecules at final concentrations of 18 nM to 57 uM and positive control phospho-9-mer (sequence: Ac-PPLHSpTAI-NH2) at final concentrations 26 nM to 57 uM and phospho-13-mer (sequence: Ac-[…]pTAI-NH2) at final concentrations of 1 nM to 2.3 uM will be pin-transferred (23 nL) to the plate via a Kalypsys pin-tool robotics equipped with a 1,536-pin array. The reaction plate will be centrifuged for 1 min at 1000 rpm and incubated at room temperature for 10 min. The FITC fluorescence signals will be read using the PerkinElmer ViewLux plate reader at 480 / 20 nm excitation and 540 / 20 nm S and P polarization emission wavelengths. Reagent bottles will be kept submerged into 4 °C recirculating chiller bath and all liquid lines will be covered with aluminum foil to minimize degradation. Library plates will be screened starting from the lowest to the highest concentrations to minimize compound carryover. Vehicle only plates, with DMSO being pin-transferred instead of compound solutions, will be included regularly throughout the screen to record any systematic shifts in assay signal.
% is scaled to controls: 0 for no effect and ±100 for the full control effect; potency is read from the fitted curve at half-maximal effect.

Compound	max response, negative = inhibition	Potency
COc1ccccc1CNC(=O)c1cc(-c2cc(Cl)ccc2C)n[nH]1	0.345% (inactive)	–
Cc1cccc(C)c1NC(=O)C(c1ccc(C(F)(F)F)cc1)n1c(=O)c(-c2ccco2)nc2ccccc21 (centres undefined)	-16.2% (inactive)	–
CCOC(=O)c1cc(-c2sc(NC(=O)c3ccccc3)nc2C)n(-c2ccc(Br)cc2)n1	-6.87% (inactive)	–
CCCCC[C@@H]1C=C(C(=O)O)[C@H](c2ccc(C#N)cc2)N1S(=O)(=O)c1ccc(C)cc1	-5.69% (inactive)	–
C#CCOc1ccc(/C=C2/C(=O)ON=C2C)cc1OCC	–	2.12 µM (active)
O=C(c1ccc(F)cc1)N1CCC(n2nnc3ccccc32)CC1	-7.84% (inactive)	–
CCc1nc2c(OCC(N)=O)cccn2c1N(C)C(=O)c1ccc(OC)cc1	-13.5% (inactive)	–
CCN(CC)C(=O)C1=C(C)N(Cc2ccc(C(C)(C)C)cc2)C(=O)C(CC(=O)NCc2cccc3ccccc23)C1 (centres undefined)	-4.44% (inactive)	–
CCc1ccc(C2C(C#N)=C(N)N(N(C)C)C3=C2C(=O)CCC3)s1 (centres undefined)	2.14% (inactive)	–
COc1ccc(C(=O)N2CCCN(C)CC2)c(OC)c1	1.15% (inactive)	–
COc1cccc(CNc2nc3cc(-c4csc5ccccc45)sc3c(=O)n2C)c1	-2.77% (inactive)	–
Cc1nn(C(C)C(=O)NCCC2=CCCCC2)c(=O)c2nn(-c3ccccc3)c(C)c12 (centres undefined)	-7.54% (inactive)	–
COc1ccc(CCCc2nnc(SCc3nc4ccccc4c(=O)[nH]3)n2C)cc1	–	3.77 µM (active)
COc1ccc(Cn2c(=O)oc3ccccc32)cc1	-4.16% (inactive)	–
CC1(C(=O)O)CCN1C(=O)/C=C/c1ccccc1 (centres undefined)	-4.73% (inactive)	–
O=C1CC[C@H](O)CCN1[C@H](CSc1ccc(Br)cc1)Cc1ccccc1	–	11.9 µM (active)
COc1ccc(C(=O)NCC2CCCO2)cc1S(=O)(=O)NCc1ccc(Cl)cc1 (centres undefined)	-11.7% (inactive)	–
CCC(=O)N1CCC(C)(C(=O)Nc2cc(OC)c(OC)c(OC)c2)C1 (centres undefined)	4.76% (inactive)	–
Cc1ccccc1C1=N/C(=C/c2cccnc2)C(=O)O1	-12.6% (inactive)	–
Cc1cc(C)n(-c2nc(O)cc(=O)[nH]2)n1	-2.57% (inactive)	–
Cc1cccc(C(=O)OCC(=O)Nc2sccc2C(N)=O)c1C	4.89% (inactive)	–
O=C(N/N=C/c1ccc(Cl)cc1)c1nc2ccc([N+](=O)[O-])cc2c(=O)[nH]1	–	18.9 µM (active)
Cc1ccc(S(=O)(=O)N2CC3C(=O)C[C@@H](c4ccccc4Cl)N(S(=O)(=O)c4ccc(C)cc4)C3CC2c2ccccc2)cc1 (some centres undefined)	1.78% (inactive)	–

Compound	max response, negative = inhibition	Potency
CCn1c(=S)[nH]c2sc3c(c2c1=O)CCCCC3	–	23.8 µM (active)
CCn1c(SCC(=O)NC2=NCCS2)nnc1C(C)NC(=O)c1ccccc1F (centres undefined)	-16.2% (inactive)	–
O=C1/C(=C\c2ccc([N+](=O)[O-])cc2)CS(=O)(=O)C/C1=C/c1ccc([N+](=O)[O-])cc1	–	4.23 µM (active)
CCOC(=O)C1(C)CCCN(C(=O)c2ccc(N(C)C)cc2)C1 (centres undefined)	-5.89% (inactive)	–
O=C(Cc1ccc(Br)cc1)N1CCN(c2ccccn2)CC1	–	29.9 µM (active)
Cc1ccc(CN2CCN(Cc3ccc4ncccc4c3)CC2CCO)cc1 (centres undefined)	-1.02% (inactive)	–
CCCCOC(=O)Cn1c(=N)n(CCN(CC)CC)c2ccccc21	–	21.2 µM (active)
Clc1cccc(Cc2c(-c3cccc(Cl)c3)nc3ccc(Cl)cn23)c1	-13.7% (inactive)	–
Cc1nn(CC(=O)N2CCCCC2)c(=O)c2nn(-c3ccccc3)c(C)c12	-14.5% (inactive)	–
O=C(Nc1ccc(N2CCOCC2)cc1)c1cccc(S(=O)(=O)N2CCOCC2)c1	-5.11% (inactive)	–
COc1cc(/C=C/C(=O)OCC(=O)N2CCOCC2)ccc1OCC#N	–	26.7 µM (active)
CCOC(=O)[C@]12CCCC=C1N(CCC1=CCCCC1)C(=O)[C@H](CC(=O)N1CCOCC1)C2	-15.5% (inactive)	–
CCCOC(=O)c1ccc(N2C(=O)c3ccccc3C2=O)cc1	-2.78% (inactive)	–
CNS(=O)(=O)c1ccc2c(c1)[nH]c(=S)n2C	-13.6% (inactive)	–
CO[C@@H]1CN(C)C(=O)c2cc(NC(=O)Nc3cc(F)ccc3F)ccc2OC[C@H](C)N(C(=O)c2ccccn2)C[C@@H]1C	-4.19% (inactive)	–
O=C(CCCN1C(=O)C(c2ccccc2)Oc2cccnc21)Nc1ccccc1Br (centres undefined)	3.26% (inactive)	–
Cc1ccc(Cn2cc(CN3CC(N4CCN(C)CC4)CS3(=O)=O)nn2)cc1 (centres undefined)	-1.82% (inactive)	–
O=C(NCc1ccccc1)C1CNCC(C(=O)NCc2ccccc2)C1 (centres undefined)	1.25% (inactive)	–
O=C(Nc1ccccc1-c1ccccc1)c1ccccc1[N+](=O)[O-]	-3.58% (inactive)	–
CCOC(=O)CSc1nccc(N(C)C)c1C#N	-3.55% (inactive)	–
COc1ccc(Cl)cc1-n1c(=S)sc2c(=O)n(-c3ccc(F)cc3)c(SCC(=O)O)nc21	–	23.8 µM (active)
CC1CC(=O)N(CC(=O)Nc2cccc(Cl)c2)c2ccccc2S1(=O)=O (centres undefined)	-2.47% (inactive)	–
COC(=O)[C@@]1(Cc2ccc(OC)cc2)[C@H]2c3cc(C(=O)N4CCCC4)n(Cc4ccc(OC(F)(F)F)cc4)c3C[C@H]2CN1C(=O)c1ccccc1	4.68% (inactive)	–

Compound	max response, negative = inhibition	Potency
CCOC(=O)[C@]12CCCC=C1N(Cc1ccc3c(c1)OCO3)C(=O)[C@H](CC(=O)NCc1cccs1)C2	-29.1% (inactive)	–
COc1ccc(C(=O)N2CCCCC2c2cc(C(=O)Nc3ccc(F)c(Cl)c3)no2)cc1 (centres undefined)	-10.1% (inactive)	–
CC1CCN(c2nc3c(c(=O)[nH]c(=O)n3C)n2CCCc2ccccc2)CC1	-10.5% (inactive)	–
Cc1cc(C)nc(N(C#N)CC(=O)Nc2ccccc2)n1	-10.2% (inactive)	–
O=C(c1ccccc1Oc1ccccc1)N1CCN(c2ccc(F)cc2)CC1	–	26.7 µM (active)
NC(=O)C1(Nc2ccccc2Cl)CCCC1	-11.6% (inactive)	–
Cc1ccc(-n2c(SCC(=O)Nc3ccc4c(c3)OCO4)nnc2-c2ccccn2)cc1	-3.49% (inactive)	–
CCN1C(=O)N[C@@H](c2ccccc2)C(C(=O)OC)=C1C	-12.3% (inactive)	–
Cc1cc(C)c(S(=O)(=O)N2CCOCC2)cc1C	–	10.6 µM (active)
COc1ccccc1-c1cc(NC(C)=O)c2ncc(-c3ccc(F)cc3)n2c1	-2.69% (inactive)	–
Cc1ccc(Sc2ccc(NC(=O)c3ccc(F)cc3)cc2C#N)cc1	-2.21% (inactive)	–
S=C(NN=Cc1ccccn1)Nc1ccccn1	-6.29% (inactive)	–
CN(Cc1ccc(C(F)(F)F)cc1)C(=O)[C@H]1O[C@@H](n2cnc3c(N)ncnc32)[C@H](O)[C@@H]1O	-3.67% (inactive)	–
CCN1/C(=C\c2ccc3ccccc3[n+]2CC)Sc2cc(C)ccc21	18.1% (inactive)	–
O=C(CCC(=O)OCc1ccc(Cl)cc1)Nc1ccccc1	-4.01% (inactive)	–
COc1cccc(CNc2nc(NCc3ccccc3OC)nc3ccsc23)c1	5.58% (inactive)	–
O=C(C1=C(O)C(=O)N(c2ncccn2)C1c1cccs1)c1ccco1 (centres undefined)	-18.5% (inactive)	–
CCCCC(=O)N(C)c1c(CC)nc2c(OCc3ccc(S(C)(=O)=O)cc3)cccn12	-6.21% (inactive)	–
CN(C)c1ccc(-c2nnc(-c3cccnc3)o2)cc1	3.15% (inactive)	–
O=C(NCCOc1ccccc1)N1[C@H]2CC[C@@H]1C=C(c1ccc(F)cc1OCc1ccccc1)C2	-5.72% (inactive)	–
NC(c1ccccc1)c1csc(NC(=O)Nc2cccc(C(F)(F)F)c2)n1 (centres undefined)	-4.96% (inactive)	–
O=C(CSc1ncn[nH]1)Nc1nc2c(F)c(F)c(F)cc2s1	-14.3% (inactive)	–
Cc1cc2nc3c(=O)n(Cc4ccccc4)c(=O)[nH]c3nc2cc1N	–	3.36 µM (active)

Compound	max response, negative = inhibition	Potency
Cc1cc(Nc2ccc(C)c(C)c2)n2ncnc2n1	-12.1% (inactive)	–
Cc1ccc(-c2nn(-c3ccccc3)cc2/C=C/C(=O)Nc2cccc(S(N)(=O)=O)c2)cc1	-5.39% (inactive)	–
CN1CCN(C(=O)c2ccc(NC(=O)c3ccc(Br)o3)cc2)CC1	-7.09% (inactive)	–
Cc1ccc([C@H]2N[C@]3(CCCN(Cc4ccccc4)C3=O)[C@H]3C(=O)N(Cc4ccccc4)C(=O)[C@@H]23)cc1	5.77% (inactive)	–
COc1ccc(C(c2nnnn2C2CCCC2)N2CCN(C/C=C/c3ccccc3)CC2)cc1 (centres undefined)	-9.92% (inactive)	–
CCOc1cccc(/C=N/N2C(=O)CSC2=S)c1O	–	11.9 µM (active)
CCOC(=O)[C@]12CCC=C1N(CCC1=CCCCC1)C(=O)[C@H](CC(=O)NCc1ccc(C)o1)C2	-24.8% (inactive)	–
OC[C@@H]1CN(Cc2ccc(F)cc2)C[C@H](n2cnc3c(NC4CCCC4)ncnc32)O1	-5.68% (inactive)	–
CCc1nc2c(OCc3ccc(C(=O)OC)cc3)cccn2c1N(C)C(=O)C(C)C	-10.3% (inactive)	–
CC(=O)Nc1ccc(CNc2nc(NCCN(C)C)nc3cc(-c4ccccc4)sc23)cc1	0.652% (inactive)	–
CCCCC1(C(=O)OCC)NC(c2ccc(O)cc2)C2C(=O)N(c3ccccc3)C(=O)C21 (centres undefined)	–	11.9 µM (active)
CCOC(=O)c1cc(C)nc(S(C)(=O)=O)c1C#N	-3.21% (inactive)	–
CC(=O)Nc1ccc(-c2ccnc3c2CC(C(=O)NC(C)C)O3)cc1 (centres undefined)	-3.44% (inactive)	–
CCn1c(Cc2ccccc2)nnc1SCc1nc2ccccc2c(=O)[nH]1	-5.5% (inactive)	–
O=C(O)c1ccccc1N=N/C(=N/Nc1cc(S(=O)(=O)O)ccc1O)c1ccccc1	–	16.8 µM (active)
COCCCNC(NC(=O)c1ccc(OC)cc1)C(Cl)(Cl)Cl (centres undefined)	5.66% (inactive)	–
Cc1ccc(C(O)c2ncc(-c3ccccc3F)[nH]2)cc1F (centres undefined)	-7.55% (inactive)	–
CCc1oc(-c2ccc(OC)cc2)c(C(=O)OCCCCCO)c1C(C)OCCO (centres undefined)	-3.22% (inactive)	–
CC(=O)Nc1cccc(-c2ccnc3c2CC(C)(C(=O)NCc2ccccc2)O3)c1 (centres undefined)	0.623% (inactive)	–
O=C(C=CC(=O)Nc1ccc(F)cc1F)Nc1ccc(F)cc1F	0.443% (inactive)	–
